This is a sample that favours compounds with a hit; in the whole collection about 7.3% have one here.
Rab9 promoter act: activates the Rab9 promoter | Huh7 Rab9 promoter-luciferase reporter, luminescence, 24 h | Potency, µM (doses to about 9.22 µM), inactives show at the top dose activation, negative = inhibition, most hits filed as activators | actives 2.8% (n = 320,000); also: % of control where 0% means no effect; nearly all actives have a fitted effect of over 60% in size
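Promoter activation is measured as luciferase luminescence in Huh7 cells stably transfected with a Rab9 promoter–luciferase construct, following 24 h compound exposure at 37 °C and 10 min reagent incubation at ambient temperature.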
FLuc modulator: counter-screen for miR-21 project: firefly luciferase inhibitors or activators; purified FLuc, Km substrates, luminescence inhibition; Potency, µM (titrated, usually from 57.5 µM), for the others: at the highest dose activity change, negative = inhibition, usual class: inhibitors; actives 6.9% (n = 360,000); AID 588342;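 also: plate controls were vehicle for no effect and reference inhibitor for full effect; nearly all actives have a fitted effect of over 55% in size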
Target sequence (P08659 whole entry, looked up): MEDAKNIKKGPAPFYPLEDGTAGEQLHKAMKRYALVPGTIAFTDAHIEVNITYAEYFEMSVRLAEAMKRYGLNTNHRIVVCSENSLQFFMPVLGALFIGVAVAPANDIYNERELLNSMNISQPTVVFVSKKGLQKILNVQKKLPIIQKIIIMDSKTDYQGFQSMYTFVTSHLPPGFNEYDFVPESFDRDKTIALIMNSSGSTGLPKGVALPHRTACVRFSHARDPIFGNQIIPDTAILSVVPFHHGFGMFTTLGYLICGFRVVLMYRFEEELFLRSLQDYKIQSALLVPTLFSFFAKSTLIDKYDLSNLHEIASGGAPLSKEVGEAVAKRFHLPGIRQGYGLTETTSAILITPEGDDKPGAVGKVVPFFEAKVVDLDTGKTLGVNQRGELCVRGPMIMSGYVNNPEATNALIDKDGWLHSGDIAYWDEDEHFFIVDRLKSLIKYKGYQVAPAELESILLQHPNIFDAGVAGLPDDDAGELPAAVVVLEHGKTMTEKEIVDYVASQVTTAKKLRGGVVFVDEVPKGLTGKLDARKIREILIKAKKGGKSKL
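Biochemical qHTS of compounds, final roughly 60 µM downward over six points, against 10 nM purified firefly luciferase using Km concentrations of substrates (10 uM D-luciferin, 10 uM ATP) in Tris acetate pH 7.5 buffer; luminescence output.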
ELG1 genotoxic: inducers of genotoxicity in HEK293T ELG1-luciferase cells; HEK293T ELG1-luciferase reporter, luminescence, 16 h; Potency, µM (titrated, usually from 46 µM), inactives show at the highest dose activity change, positive = activation, hits mostly activators; actives 1.3% (n = 330,000); AID 504466; also: % of control where 0% means no effect; nearly all actives have a fitted effect of over 60% in size
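Genotoxic stress is detected as increased luminescence from luciferase-tagged ELG1 in HEK293T cells, measured with ONE-Glo after a 16 hr treatment at 37 °C.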
SMN2 splice up: enhancers of SMN2 splice variant expression. HEK293 SMN2-luciferase splicing reporter, luminescence, 30-36 h. Potency, µM (doses to about 46.1 µM), inactives show at the highest dose activity change, positive = activation, actives largely listed as activators. actives 2.8% (n = 210,000); also: % of control where 0% means no effect; nearly all actives have a fitted effect of over 55% in size
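HEK293 cells carry an SMN2 minigene-luciferase reporter in which exon 7 inclusion puts luciferase in frame. Cells were seeded at 2000 cells/well, attached for 10-12 hours, then exposed to compounds for 30-36 hours at 37C before ONE-Glo luminescence.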
NPC1 prom act: activates the NPC1 promoter; Huh7 NPC1 promoter luciferase reporter, 24 h; Potency, µM (series often up to 9.22 µM), for the others: at the top dose activation, usual class: activators; actives 2.4% (n = 320,000); AID 485313; also: % of control where 0% means no effect; nearly all actives have a fitted effect of over 60% in size
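Readout is luciferase luminescence, reflecting NPC1 promoter activation in stably transfected Huh7 cells after 24 h compound exposure at 37 °C in reduced-serum medium with 10% FBS.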
KinaseGlo FLuc: blocks Kinase-Glo luciferase, a counter-screen artifact; Potency, µM (highest dose often 38.3 µM), inactives show top-dose activity change, negative = inhibition, most hits filed as inhibitors; AID 1379; Kinase-Glo luciferase, ATP luminescence, 8 min; actives 0.28% (n = 200,000); also: % is scaled to controls: 0 for no effect and ±100 for the full control effect; nearly all actives have a fitted effect of over 60% in size
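Substrate mix (final 50 mM imidazole pH 7.2, 50 mM KCl, 7 mM MgCl2, 10 uM ATP, 0.01% Tween 20, 0.05% BSA) plus pin-tool compound, then Kinase-Glo detection mix; 8 min ambient, luminescence read.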
The depositor's hits bear a star; ? = inconclusive; / = no result shown; [ ] = remark or other dose. Calls follow the shape of the dose curve; as a rule, active = well fitted curve in the direction sought with a large enough effect; inconclusive = small, poorly fitted or top-dose-only effect, or another doubt; inactive = no such curve, though single readings can be large; an effect the other way counts as inactive or inconclusive. Potency is read from the fitted curve at half-maximal effect.

SMILES	Rab9 promoter act	FLuc modulator	ELG1 genotoxic	SMN2 splice up	NPC1 prom act	KinaseGlo FLuc
Cc1cccc(/C(N)=N/OC(=O)c2ccoc2C)c1	1.3µM*	3.8µM*	?	/	1.1µM*	/
CCc1cccc(C)c1NC(=O)C1CCN(c2nnc(C)c3c(C)n(-c4ccccc4)nc23)CC1	/	0%	/	/	/	/
O=C(/C=C/C=C/c1ccc2c(c1)OCO2)N1CCCCC1	2.5µM*	8.5µM*	12µM*	14µM*	2.5µM*	0%
O=C(Nc1ccc(F)cc1)N1CCN(C(=O)c2nsc3ccccc23)CC1	/	-8%	/	/	/	/
S=c1nc(-c2ccccc2)oc2c1CCCC2	?	13µM*	16%	24%	?	1%
COc1ccc(-c2nc3ccccc3s2)cc1NC(=O)c1cccc([N+](=O)[O-])c1C	/	3.4µM*	/	11µM*	/	/
CCn1nc(NC(=O)c2ccccn2)c2cc3cc(C)ccc3nc21	3%	9.5µM*	-1%	19%	18%	-9%
Cc1ccc(-c2cc(-c3nnc(SCC(=O)N(C)CCC#N)n3N)c3ccccc3n2)cc1	7%	11µM*	1%	-47%	1%	1%
CCc1nnc(SCc2cc(C)ccc2C)c2cc3sc(C)cc3n12	/	-8%	/	/	/	/
COc1ccc(-n2c(C)cc(C(=O)CN3C(=O)NC4(CCCc5sccc54)C3=O)c2C)cc1 (stereo not drawn)	0%	1%	-2%	-33%	-2%	-6%
Cc1ccc(C(=O)Nc2cccc(-c3cnc4ccccc4n3)c2)cc1	1%	?	2%	-4%	1%	-2%
O=C(CSc1ccc2ccccc2n1)c1ccc2c(c1)OCO2	16%	?	21µM*	-42%	16%	-6%
Cc1ccc(C)c(CN2C(=O)c3ccccc3S(=O)c3ccc(C(=O)NCc4ccco4)cc32)c1 (stereo not drawn)	/	0%	/	11%	/	/
COc1ccc(OC)c(C(=O)Cn2nnc(-c3ccc(N4CCOCC4)cc3)n2)c1	1%	9.5µM*	-7%	/	0%	/
CC(=O)Nc1ccc(/C=C2/Sc3ccccc3C2=O)cc1	-8%	0.76µM*	?	26%	-1%	-3%
Cc1ccc(-c2nnc(N3CCCCCC3)c3ccccc23)cc1	9%	19µM*	1%	/	15%	/
Fc1cccc(-c2cc3nc4c(c(N5CCC6(CC5)OCCO6)n3n2)CCCC4)c1	0%	15µM*	?	11%	-1%	1%
O=C(Nc1ccc(C(F)(F)F)cc1)c1ccccc1Br	28%	?	9%	?	22%	1%
CC(C)(C)NCCOc1ccc2ccccc2c1	-3%	-1%	0%	-4%	-2%	-2%
O=C(N/N=C1\CCCc2ccccc21)c1ccccc1Cl	?	?	?	?	?	-3%
CN(C(=O)c1cccc(Nc2ccc(-c3ccc4c(c3)OCCO4)nn2)c1)C1CCCCC1	?	0.95µM*	-21%	-59%	?	?
Cc1ccc(C2CC(=O)Oc3c(C(C)C)ccc(C)c32)cc1 (stereo not drawn)	/	/	/	/	/	0%[39.9 µM]
COc1ccccc1OCC(=O)Nc1nc(C)c(C)s1	4µM*	8.5µM*	?	/	2.8µM*	/
COc1ccc(N2CC(NC(=O)C(c3ccccc3)c3ccccc3)CC2=O)cc1OC (stereo not drawn)	/	-2%	/	/	/	/
Cc1cc(C)cc(NC(=O)CN2C(=O)c3ccccc3Sc3ccc(C(=O)N4CCCC4)cc32)c1	/	-12%	/	/	/	/
C=CCNc1nnc(-c2ccncc2)s1	16%	-1%	-1%	-5%	0%	-5%
C/C(=C\C(=O)O)C(=O)Nc1nccs1	0%	0%	-1%	16%	-1%	-1%
COc1ccc(C)cc1NC(=O)N1CCN(S(=O)(=O)c2ccc3c(ccn3C)c2)CC1	/	-1%	/	/	/	/
CCn1c(SCC(=O)Nc2nc(-c3ccc(C)cc3)cs2)nnc1-c1ccccc1	-24%	24µM*	-10%	-24%	0%	-1%
